Measured values published in ChEMBL document CHEMBL1201862, “PubChem BioAssay data set” (2004).
Several values for one entry are separate records, joined by “and”; a condition that tells them apart may be missing. Identical values can stand only once.

Assay: Mycobacterium tuberculosis growth inhibition, dose response, 7H9 media, purified and synthesized compounds, set 8 (AID 588447); call rule not given here
Assay type: functional

Row | Compound | IC90
1 | CC1CCCN(C(=O)C2CCC(CNc3c(N4CCCCC4)c(=O)c3=O)CC2)C1 (centres undefined) | > 100 µM (active)
2 | CCOC(=O)CSc1ncnc2c1cnn2-c1ccccc1 | > 75.1 µM (active)
3 | CC1CC(C)CN(C(=O)C2CCC(CNc3c(N4CCCCC4)c(=O)c3=O)CC2)C1 (centres undefined) | > 75 µM (active) and > 100 µM (active)
4 | CC(C)OC(=O)CSc1ncnc2c1cnn2-c1ccccc1 | > 100 µM (active)
5 | O=C(c1ccc(CNc2c(N3CCCC3)c(=O)c2=O)cc1)N1CCc2ccccc2C1 | > 100 µM (active)
6 | CC(=O)c1ccc(NC(=O)c2ccc(CNc3c(N4CCOCC4)c(=O)c3=O)cc2)cc1 | > 100 µM (active)
7 | O=C(NCCc1ccc(Cl)cc1)c1ccc(CNc2c(N3CCOCC3)c(=O)c2=O)cc1 | > 100 µM (active)
8 | CC1CCN(C(=O)c2ccc(CNc3c(N4CCCC4)c(=O)c3=O)cc2)CC1 | > 100 µM (active)
9 | COc1ccc(N2CCN(C(=O)c3ccc(CNc4c(N5CCOCC5)c(=O)c4=O)cc3)CC2)cc1 | > 100 µM (active)
10 | O=C(C1CCC(CNc2c(N3CCCCC3)c(=O)c2=O)CC1)N1CCCCC1 (centres undefined) | > 100 µM (active)
11 | CC1CC(C)CN(C(=O)c2ccc(CNc3c(N4CCCC4)c(=O)c3=O)cc2)C1 (centres undefined) | > 100 µM (active)
12 | CC1CCCN(C(=O)c2ccc(CNc3c(N4CCCCC4)c(=O)c3=O)cc2)C1 (centres undefined) | > 100 µM (active)
13 | O=C(NCCc1ccc(Cl)cc1)C1CCC(CNc2c(N3CCCCC3)c(=O)c2=O)CC1 (centres undefined) | > 100 µM (active)
14 | Cc1cccc(N2CCN(C(=O)c3ccc(CNc4c(N5CCC(C)CC5)c(=O)c4=O)cc3)CC2C)c1 (centres undefined) | > 76.5 µM (active)
